In PubChem BioAssay (NCI):
The panel holds about 79,000 compounds, 15% with a hit somewhere; the sample as a whole holds those more often. A number with no mark means an inactive call. Calls of active or inactive are those of the source. No stated cut-off is given here; in the data, active means growth inhibition above about 70%; inactive means the rest.

Assays:
[1] = NCI Yeast Anticancer Drug Screen. Data for the rad50 strain (AID 155);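 further: 0% = growth of vehicle-only cultures of the same strain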; conditions: S. cerevisiae rad50 strain growth inhibition, active compounds read high
Summary of the method: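 Readout: growth inhibition relative to vehicle-treated cultures. Compound exposure was carried out in a genetically defined yeast strain deficient in DNA damage repair.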

[2] = NCI Yeast Anticancer Drug Screen. Data for the mec2-1 strain (AID 157); conditions: S. cerevisiae mec2-1 strain, active compounds read high
Summary of the method: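 Compounds were applied to mec2-1 yeast cells. Their growth was then compared with that of vehicle-treated cultures to give growth inhibition.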

[3] = NCI Yeast Anticancer Drug Screen. Data for the sgs1 mgt1 strain (AID 161);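 further: 0% = growth of cultures given vehicle only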; conditions: S. cerevisiae sgs1 mgt1 strain, active compounds read high
Summary of the method: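 Yeast cells carrying a defined DNA-repair defect were exposed to test compounds. Growth inhibition was measured relative to vehicle-treated controls.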

[4] = NCI Yeast Anticancer Drug Screen. Data for the cln2 rad14 strain (AID 165);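 further: 0% = growth equal to vehicle treated cultures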; conditions: S. cerevisiae cln2 rad14 strain, active compounds read high
Summary of the method: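 Strain: cln2 rad14 yeast, altered in cell cycle control and DNA damage repair. Read-out: growth inhibition vs vehicle.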

[5] = NCI Yeast Anticancer Drug Screen. Data for the bub3 strain (AID 167); conditions: S. cerevisiae bub3 mutant strain, active compounds read high
Summary of the method: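 Readout: yeast growth inhibition, expressed relative to vehicle-only wells. The test organism is a mutant strain from a panel with lesions in DNA repair or checkpoint genes.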

[6] = NCI Yeast Anticancer Drug Screen. Data for the mlh1 rad18 strain (AID 175); conditions: S. cerevisiae mlh1 rad18 strain growth inhibition, active compounds read high
Summary of the method: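 A repair-deficient yeast strain is exposed to test compound, and growth is scored relative to vehicle-treated controls.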

[7] = at 5.0 µM (retest, dose inferred, filed as 0.5)
[8] = at 50.0 µM (retest, dose inferred, filed as 5.0)

| SMILES | growth inhibition [1, 7] | growth inhibition [1, 8] | growth inhibition ([1]; at 50.0 µM) | growth inhibition [2, 7] | growth inhibition [2, 8] | growth inhibition ([2]; at 50.0 µM) | growth inhibition [3, 7] | growth inhibition [3, 8] | growth inhibition ([3]; at 50.0 µM) | growth inhibition [4, 7] | growth inhibition [4, 8] | growth inhibition ([4]; at 50.0 µM) | growth inhibition [5, 7] | growth inhibition [5, 8] | growth inhibition ([5]; at 50.0 µM) | growth inhibition [6, 7] | growth inhibition [6, 8] | growth inhibition ([6]; at 50.0 µM) |
| --- | --- | --- | --- | --- | --- | --- | --- | --- | --- | --- | --- | --- | --- | --- | --- | --- | --- | --- |
| N#CSCC(=O)c1ccccc1 | 93% (active) | 98% (active) | 98.8% (active) | 95% (active) | 99% (active) | 99.2% (active) | 95% (active) | 98% (active) | 97.5% (active) | 87% (active) | 99% (active) | 97.2% (active) | 94% (active) | 98% (active) | 99% (active) | 92% (active) | 98% (active) | 98.6% (active) |
| CC1=C(C(=O)Nc2cccc(C(F)(F)F)c2)C(c2ccccc2F)C(C(=O)Nc2cccc(C(F)(F)F)c2)=C(C)N1 | 46% | 46% | 78.4% (active) | 46% | 46% | 78.9% (active) | 29% | 29% | 85.9% (active) | 21% | 21% | 85.7% (active) | 37% | 37% | 85.2% (active) | 47% | 47% | 80.4% (active) |
| NC(=S)c1cccc(C2Nc3ccccc3O2)c1 (stereo not given) | -1% | 24% | 75.1% (active) | 0% | 11% | 44% | 9% | 18% | 39.1% | 0% | 30% | 37.7% | 47% | 68% | 81.7% (active) | 37% | 61% | 76.3% (active) |
| CCCCCc1cc(C(=O)OC/C(C)=N/O)c2ccccc2n1 | -5% | 90% (active) | 97.2% (active) | -9% | 95% (active) | 97.5% (active) | -6% | 91% (active) | 96.5% (active) | -5% | 92% (active) | 83.2% (active) | -6% | 93% (active) | 97.8% (active) | -6% | 93% (active) | 97.4% (active) |
| O=C1OCCCOC(=O)c2cc(ccc2O)OCC#CC#CCOc2ccc(O)c1c2 | 2% | -6% | 12.6% | -4% | 19% | 8.75% | -1% | -3% | 16.1% | 4% | -4% | 38.6% | 2% | -6% | 86.2% (active) | 0% | -4% | 29.7% |
| CC(C)(C)OC(=O)N(CCCCNC(=O)OCc1ccccc1)CCCNC(=O)OCc1ccccc1 | 9% | 9% | 23.1% | 7% | -4% | 14.8% | -19% | -3% | -1.15% | 0% | 18% | -0.85% | 2% | -1% | -13.4% | 9% | 9% | -57.7% |
| CSC(=N)N1N=C2/C(=C/c3ccccc3)CCC[C@H]2[C@H]1c1ccccc1 | -17% | -14% | 21.4% | -7% | -2% | -6.7% | -13% | 13% | 40.7% | -35% | 5% | -14.8% | -3% | 5% | 4.45% | -10% | 29% | 27.9% |
| Oc1c(Cl)cc(C(c2cc(Cl)c(O)c(Cl)c2)C(Cl)(Cl)Cl)cc1Cl | 94% (active) | 98% (active) | 98.8% (active) | 95% (active) | 99% (active) | 99.1% (active) | 81% (active) | 99% (active) | 99.3% (active) | 99% (active) | 98% (active) | 98.5% (active) | 96% (active) | 99% (active) | 98.8% (active) | 92% (active) | 98% (active) | 98.6% (active) |
| CC1=C(C)C(=O)C(CNCc2ccccc2)=[C-]C1=O.[Co].[c-]1[c-][c-][cH-][c-]1 | 6% | -13% | 45.8% | -3% | 26% | 35.6% | 5% | 19% | 44.8% | 7% | 10% | 51.1% | 11% | 15% | 19.1% | 6% | 3% | 32.3% |
| C/C(=N\NC(=S)NC(C)(C)C)c1ccccn1 | 20% | 99% (active) | 77% (active) | 13% | 99% (active) | 85% (active) | 32% | 99% (active) | 90.5% (active) | 31% | 99% (active) | 89.5% (active) | 18% | 99% (active) | 90.2% (active) | 38% | 98% (active) | 91.2% (active) |
| O=C(O)C1CCc2ccc3ccccc3c2C1c1cccc2ccccc12 (stereo not given) | 42% | 98% (active) | 98.1% (active) | 36% | 98% (active) | 98% (active) | 32% | 98% (active) | 97.7% (active) | 61% | 98% (active) | 97% (active) | 40% | 98% (active) | 97% (active) | 52% | 98% (active) | 98% (active) |
| O=C(Nc1ccccc1)OCCCCl | -7% | -4% | 9.1% | -7% | 1% | -13.3% | -16% | 25% | 30.6% | 25% | -7% | 64.3% | -19% | -19% | 7.3% | -23% | -8% | 12.4% |
| COC(OC)(c1ccccc1)C(Br)Br | -21% | 50% | 85.8% (active) | -18% | 86% (active) | 93.2% (active) | -24% | 45% | 89.3% (active) | -7% | 41% | 90.4% (active) | -25% | 89% (active) | 90% (active) | -12% | 59% | 84.8% (active) |
| O=C1c2ccccc2-c2cc([N+](=O)[O-])c([N+](=O)[O-])cc21 | 16% | 99% (active) | 93.2% (active) | 19% | 45% | 98.6% (active) | 21% | 99% (active) | 96% (active) | -15% | 90% (active) | 90% (active) | 7% | 99% (active) | 98.7% (active) | 5% | 98% (active) | 98.3% (active) |
| ClC(Cl)(Cl)C(NCCN1CCOCC1)c1ccccc1 (stereo not given) | 99% (active) | 88% (active) | 80% (active) | 100% (active) | 99% (active) | 61.7% | 100% (active) | 98% (active) | 84.5% (active) | 66% | 55% | 78.8% (active) | 98% (active) | 97% (active) | 66.3% | 99% (active) | 98% (active) | 78.7% (active) |
| O=C(CC(=O)c1ccncc1)c1ccccc1 | 7% | 96% (active) | 97.2% (active) | 7% | 90% (active) | 94.7% (active) | 1% | 93% (active) | 97% (active) | -16% | 96% (active) | 93.8% (active) | -1% | 98% (active) | 97.6% (active) | 0% | 99% (active) | 98% (active) |
| O=C(Nc1ccc(Cl)cc1Cl)OC(Cn1cncn1)c1ccc(Cl)cc1Cl (stereo not given) | 71% (active) | 71% (active) | 91.2% (active) | 67% | 67% | 91.4% (active) | 77% (active) | 77% (active) | 90.5% (active) | 66% | 66% | 88.7% (active) | 72% (active) | 72% (active) | 92.5% (active) | 77% (active) | 77% (active) | 90.5% (active) |
| Oc1c(Cl)cc(Cl)c(Cc2c(Cl)cc(Cl)c(O)c2Cl)c1Cl | 98% (active) | 97% (active) | 65.8% | 98% (active) | 98% (active) | 3.5% | 98% (active) | 99% (active) | -10.2% | 98% (active) | 97% (active) | 19.5% | 97% (active) | 97% (active) | -3.05% | 99% (active) | 96% (active) | 46.6% |
| COC(=O)/C(Br)=C(\Br)c1ccccc1 | 6% | 13% | -11.4% | 6% | 6% | 24.1% | 14% | -6% | 36.7% | 2% | 6% | -18.6% | 0% | 21% | 52.8% | 22% | 40% | 21.7% |
| CC1COC(=O)O1 (stereo not given) | -31% | -1% | -4.85% | -3% | -2% | -2.35% | 6% | 6% | 6% | 6% | 2% | 15.2% | 3% | 4% | -2% | 7% | 18% | 15.8% |
